DAT uptake mod: human DAT dopamine uptake with cocaine, either direction | Q01959 | LLC-PK1 hDAT cells, [14C]-dopamine uptake with cocaine IC80; actives deviate in either direction | B-score at 10 µM | 1.3% of 110,000 active | AID 449768;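 active = Z score or B-score, a plate-position-corrected score, falls beyond the plate's 99.7% confidence bounds, in either direction; inactive = both scores lie inside the 99.7% bounds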;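 also: scored against the spread of the other compound wells on the same plate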
Target sequence (Q01959 whole entry, looked up): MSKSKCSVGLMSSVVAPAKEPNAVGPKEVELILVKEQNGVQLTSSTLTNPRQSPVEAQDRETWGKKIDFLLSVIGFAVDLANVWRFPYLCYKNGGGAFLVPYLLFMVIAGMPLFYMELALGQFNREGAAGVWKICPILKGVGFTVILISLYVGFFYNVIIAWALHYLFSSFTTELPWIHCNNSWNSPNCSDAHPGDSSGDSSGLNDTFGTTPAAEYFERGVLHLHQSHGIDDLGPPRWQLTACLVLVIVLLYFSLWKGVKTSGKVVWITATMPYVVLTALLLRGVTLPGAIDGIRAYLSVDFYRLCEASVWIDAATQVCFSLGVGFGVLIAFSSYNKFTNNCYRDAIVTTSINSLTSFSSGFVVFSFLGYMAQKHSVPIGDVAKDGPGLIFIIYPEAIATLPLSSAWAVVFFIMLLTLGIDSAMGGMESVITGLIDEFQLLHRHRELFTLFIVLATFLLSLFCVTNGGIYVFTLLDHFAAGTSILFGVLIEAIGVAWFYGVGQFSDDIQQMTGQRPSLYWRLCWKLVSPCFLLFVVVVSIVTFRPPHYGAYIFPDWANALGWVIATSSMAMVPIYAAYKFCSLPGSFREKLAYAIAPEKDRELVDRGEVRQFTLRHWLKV
HCT116 bCat-KO: beta-catenin-lacking colon tumor cell growth suppression | HCT116 beta-catenin knockout viability, CellTiter-Glo, 60 h; active compounds read low | 1.5% of 140,000 active | viability, % at 10 µM | AID 818;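 active = viability at or under a set limit, the compound median less 4 SD, cut at about 6% in these data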;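 also: 0% = Hyamine 1622 control at 20 µM and 100% = untreated cell control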
WT yeast gro inh: growth inhibition of WT yeast, mitochondrial fusion screen; inhibition, % at 10 µM; 2.1% of 190,000 active; mitochondrial fusion phenotypic screen, WT strain; in the data active = inhibition above about 58%; tested in S. cerevisiae
HCT116 PTEN-null: growth suppressors of cells with PTEN tumor suppressor deletion; HCT116 PTEN-null viability, CellTiter-Glo, 60 h; active compounds read low; viability, % at 10 µM; 1.2% of 140,000 active; AID 827;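 active = viability at or below a set limit, 4 SD under the median of all tested compounds, cut at about 3.7% in these data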;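 also: PTEN knockout HCT116 line with beta catenin targeted HCT116 as companion control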
The depositor's hits bear a star; nt = no result shown. Only some compounds are listed: those with a hit (about 3.6% of all), similar ones and a draw of the others.

SMILES	DAT uptake mod	HCT116 bCat-KO	WT yeast gro inh	HCT116 PTEN-null
CCOC(=O)N1CCN(Cc2ccc(O)c3ncccc23)CC1	nt	nt	-18	nt
CSC(=S)N/N=C(\C)c1ccccc1	nt	nt	65*	nt
O=C(Nc1ccc(Br)cc1)N1CCCCC1	nt	nt	-12	nt
O=C(Nc1c(C(=O)c2ccccc2)oc2ccccc12)c1cc(-c2ccccc2O)n[nH]1	nt	1.9*	19	1.8*
CCCC(=O)C1=C(O)C(C(=O)OC)C(C)(C)CC1=N (centres undefined)	-3.2*	101	13	108
Nc1cccc2c1C(=O)N(CC(=O)NC13CC4CC(CC(C4)C1)C3)C2=O	nt	nt	-25	nt
O=C(NC12CC3CC(CC(C3)C1)C2)c1ccc(S(=O)(=O)N2CCOCC2)cc1	2.5*	89	2	97
CCn1c2ccccc2c2cc(CN3CCN(S(C)(=O)=O)CC3)ccc21	nt	73	7	72
CCOc1ccc2c(c1)n([O-])c1c([n+]2=O)CCCC1	0.73	90	7	98
Nc1nc(Cl)cc(N2CCC(c3cc(-c4ccc(Cl)cc4Cl)n[nH]3)CC2)n1	1.6	3.2*	64	4
C=CCn1c(=O)c(C(C)=O)cn(N(C)c2ncc(C(F)(F)F)cc2Cl)c1=O	nt	nt	-16	nt
Cc1ccnc(NS(=O)(=O)c2ccc(NC(=O)c3cc(-c4ccc(Br)cc4)nc4ccccc34)cc2)n1	nt	75	-5	56
Cc1ccc(C)c(OCC(O)CN2CCN(CCN3C(=O)c4cccc5cccc(c45)C3=O)CC2)c1 (centres undefined)	nt	1.1*	28	1.2*
Cc1ccc(-c2sc(-c3cccnc3)nc2CC(=O)O)cc1	nt	nt	3	nt
O=C(CCc1nc2ccccc2[nH]c1=O)N/N=C/c1ccccc1	nt	nt	-8	nt
CCOC(=O)c1c(C)nc(SCC(N)=O)c(C#N)c1-c1ccccc1	nt	83	-3	95
CN(C)c1cc[n+](CC(=O)Nc2ccc(Oc3ccccc3)cc2)cc1	nt	nt	76*	nt
Cc1ccccc1CN(c1ccc(C(=O)N2CCc3ccccc3C2)cc1)S(C)(=O)=O	-3.2*	74	6	67
O=C(C1=C[C@H](c2csc3ccccc23)C[C@H](OCc2ccc(CO)cc2)O1)N1CCN(Cc2ccc3c(c2)OCO3)CC1	0.013	nt	98*	nt
O=C(Nc1ccccc1Cl)NC1(C(=O)N2CCCC2)CCCCC1	-8.9*	0.7*	-14	0.8*
COc1ccc(C2NCCc3c2[nH]c2ccccc32)cc1COc1ccc(F)cc1 (centres undefined)	nt	1.2*	87	0.9*
Cc1nc2sccn2c(=O)c1CCN1CCC(=C(c2ccccc2)c2ccc(F)cc2)CC1	-3.5*	62	33	68
Cc1ccc(C2=NNC(=O)C(c3c[nH]c4ccccc34)C2)cc1 (centres undefined)	nt	nt	16	nt
O=C(COC(=O)Cc1c(Cl)cccc1Cl)NCCC1=CCCCC1	nt	76	0	80
CCCCCCOC(=O)C[N+](C)(C)CCOC1CC2CCC1(C)C2(C)C (centres undefined)	0.79	34	57	30
SMILES	DAT uptake mod	HCT116 bCat-KO	WT yeast gro inh	HCT116 PTEN-null
CCOC(=O)c1ccc(NC(=O)Cn2ncc(Cl)c(Cl)c2=O)cc1	nt	1.7*	48	1.8*
Cc1ccc(Cl)cc1N1CCN(C(=O)c2cn(C)c(=O)c3c2c2ccccc2n3C)CC1	-0.55	1.4*	15	1.3*
O=c1cc(N2CCCCC2)c(-c2ccccc2)nn1Cc1ccc(F)cc1	nt	nt	83*	nt
COc1ccc(-c2nsc3c(N4CCCCC4C)ncnc23)cc1 (centres undefined)	nt	nt	75*	nt
O=C(/C=C/c1ccc2c(c1)OCO2)Nc1nc(-c2ccc(F)cc2F)cs1	nt	5.8*	18	12
CN(C)CCCN(C(=O)CCc1ccccc1)c1nc2ccc(F)cc2s1	nt	13	89*	9
CC1CCN(C(=O)c2ccc3c(c2)OCCO3)CC1	6.7*	110	2	108
O=C(NC(=S)NCCC1=CCCCC1)c1ccccc1Br	nt	nt	64*	nt
CCOc1ccc(NC(=O)NC(=O)N(C)S(=O)(=O)c2ccc(C)cc2)cc1	nt	nt	4	nt
CCc1nnc(NC(=O)c2ccc(S(=O)(=O)N(CC)Cc3ccccc3)cc2)o1	0.37	18	63*	12
O=C1CC(Cc2ccccc2)C(=O)N1c1ncccn1 (centres undefined)	nt	nt	-15	nt
CCN(CC)C(=S)SCC(=O)c1ccc(Br)cc1	nt	56	32	60
OC1C2CN3CCN(C2)CC1(Cc1ccccc1)C3 (centres undefined)	1.1	1.4*	-4	0.7*
CC(C)COC(=O)c1cccc2c1-c1ccccc1/C2=N\O	nt	80	62*	92
O=C1c2ccccc2-n2c1nc1ccccc1c2=O	0.35	nt	66*	nt
Cc1ccc(S(=O)(=O)N2CN(Cc3ccco3)c3nc4ccccc4nc32)cc1	0.78	85	3	77
Cc1ccc2nc3c(c(C(=O)OC4CCOC4=O)c2c1)CCCC3 (centres undefined)	nt	nt	-7	nt
CCCOC1CCCN(C(=O)CCc2nnc(CCCCc3ccccc3)o2)C1 (centres undefined)	nt	nt	9	nt
CCOc1ccc(/C=N/n2c(SC)nnc2-c2ccccc2)cc1OCC	3.3*	85	2	87
CCCCc1ccc(/C=C2\C(=O)c3ccccc3C(O)=C2C(=O)OCC)cc1	-0.19	67	72*	68
N#CCCn1cc(C(=O)N2CCCCC2)c(-c2ccc([N+](=O)[O-])cc2)n1	nt	nt	8	nt
COC(=O)c1cc(NC(=S)Nc2cc(Cl)cc(Cl)c2)cc(C(=O)OC)c1	nt	66	77*	61
CCC1(CC)NC(=O)N(CC(=O)Nc2ccc(S(=O)(=O)N3CCOCC3)cc2)C1=O	nt	nt	-9	nt
O=C(O)c1cc(-c2cccc([N+](=O)[O-])c2)n[nH]1	nt	nt	7	nt
CCc1cccc(C)c1NC(=O)COC(=O)c1c2c(nc3ccccc13)/C(=C\c1cccs1)CCC2	nt	71	5	69
SMILES	DAT uptake mod	HCT116 bCat-KO	WT yeast gro inh	HCT116 PTEN-null
CCOC(=O)c1c(C)oc2c1c(C(c1cccnc1)N1CCOCC1)c(O)c1ccccc12 (centres undefined)	1.2	24	62*	20
c1ccc(-c2nc3c(ccc4ccccc43)[nH]2)nc1	4.1*	31	37	40
CCCC(=O)Nc1ccc(C)c(O)c1	-0.83	1.0*	16	1.0*
C/C(=N\NC(=O)COc1ccc(C(C)(C)C)cc1)c1ccc(-n2ccnc2)cc1	nt	51	71*	50
Cc1cccc(-n2ncc3c(N4CCCc5ccccc54)ncnc32)c1	-0.6	75	71*	58
Cc1[nH]c2ccccc2c1/C=N/NC(=O)CCC(=O)NCc1ccccc1	nt	nt	-14	nt
Cc1nc([N+](=O)[O-])c(C(=O)OCc2cccc(Br)c2)n1C	nt	nt	21	nt
Cc1ccc2[nH]c3c(NCCN4CCOCC4)ncnc3c2c1	0.32	92	12	88
Oc1cccc2ccc(/C=C/c3cccs3)nc12	-0.68	6	52	3.8*

Bioassay records deposited in PubChem by several laboratories.
